PubChem BioAssay (Tox21)
Values joined by “and” are separate entries in the source; they are usually repeats but may differ in a detail not shown here. Equal entries are not always repeated. Records with an inconclusive call do not appear. A call without a number means that no potency is given here. Active and inactive are the calls of the source. Unless noted, calls follow the shape of the dose curve; as a rule, active = well fitted curve in the direction sought with a large enough effect in the repeat runs; inconclusive = weak or mixed curves; inactive = flat fitted curve, though single readings scatter.

Tests used:
[1] = qHTS assay to test for compound auto fluorescence at 535 nm (green) in HEK293 cells (AID 720680)
[2] = qHTS assay to test for compound auto fluorescence at 535 nm (green) in HEK293 cell free culture (AID 720682)
How it was run: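 Green-channel intensity (Ex/Em 485/535 nm) was recorded from compound-treated wells containing only DMEM with 10% FBS. Fluorescein provided the equivalency standard.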

[3] = qHTS assay to test for compound auto fluorescence at 590 nm (red) in HEK293 cell free culture (AID 720683)
How it was run: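 Cell-free wells of DMEM with 10% FBS received compound, and intrinsic fluorescence was read at excitation/emission 540/590 nm. Values expressed as equivalence to Rose Bengal sodium.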

[4] = qHTS assay to test for compound auto fluorescence at 590 nm (red) in HepG2 cell free culture (AID 720684)
How it was run: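 Rose Bengal sodium served as the reference for red signal. Test compounds were dispensed into serum-containing MEM (10% FBS) without cells, and plates were read at 540/590 nm.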

[5] = qHTS assay to test for compound auto fluorescence at 460 nm (blue) in HepG2 cell free culture (AID 720685); also: potency is read from the fitted curve at half-maximal effect
How it was run: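 Cell-free plates of MEM plus 10% FBS received 23 nL compound or DMSO vehicle; blue-channel (405/460 nm) intensity scored against triamterene as reference fluorophore.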

[6] = qHTS assay to test for compound auto fluorescence at 535 nm (green) in HepG2 cell free culture (AID 720686)
[7] = qHTS assay to test for compound auto fluorescence at 460 nm (blue) in HepG2 cells (AID 720687); also: potency is read from the fitted curve at half-maximal effect
How it was run: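 HepG2 cells in MEM with 10% FBS, attached overnight at 37 C, were exposed to compound or DMSO for 1 hr at 37 C, 5% CO2. Blue fluorescence was read at 405/460 nm, with triamterene as reference fluorophore.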

[8] = qHTS assay to test for compound auto fluorescence at 460 nm (blue) in HEK293 cell free culture (AID 720681)
How it was run: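 Compounds were added to cell-free DMEM with 10% FBS and fluorescence read directly. The blue channel used 405 nm excitation and 460 nm emission, with triamterene as the reference fluorophore.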

[9] = target: Glucocorticoid receptor (Homo sapiens) (UniProt P04150); test: qHTS assay to identify small molecule agonists of the glucocorticoid receptor (GR) signaling pathway (AID 720691; active = well fitted activation curve with a large enough effect in the signal ratio in the repeat runs, not every such curve was filed as active; the % refers to the signal ratio)
Glucocorticoid receptor (Homo sapiens), sequence (P04150 whole entry, looked up): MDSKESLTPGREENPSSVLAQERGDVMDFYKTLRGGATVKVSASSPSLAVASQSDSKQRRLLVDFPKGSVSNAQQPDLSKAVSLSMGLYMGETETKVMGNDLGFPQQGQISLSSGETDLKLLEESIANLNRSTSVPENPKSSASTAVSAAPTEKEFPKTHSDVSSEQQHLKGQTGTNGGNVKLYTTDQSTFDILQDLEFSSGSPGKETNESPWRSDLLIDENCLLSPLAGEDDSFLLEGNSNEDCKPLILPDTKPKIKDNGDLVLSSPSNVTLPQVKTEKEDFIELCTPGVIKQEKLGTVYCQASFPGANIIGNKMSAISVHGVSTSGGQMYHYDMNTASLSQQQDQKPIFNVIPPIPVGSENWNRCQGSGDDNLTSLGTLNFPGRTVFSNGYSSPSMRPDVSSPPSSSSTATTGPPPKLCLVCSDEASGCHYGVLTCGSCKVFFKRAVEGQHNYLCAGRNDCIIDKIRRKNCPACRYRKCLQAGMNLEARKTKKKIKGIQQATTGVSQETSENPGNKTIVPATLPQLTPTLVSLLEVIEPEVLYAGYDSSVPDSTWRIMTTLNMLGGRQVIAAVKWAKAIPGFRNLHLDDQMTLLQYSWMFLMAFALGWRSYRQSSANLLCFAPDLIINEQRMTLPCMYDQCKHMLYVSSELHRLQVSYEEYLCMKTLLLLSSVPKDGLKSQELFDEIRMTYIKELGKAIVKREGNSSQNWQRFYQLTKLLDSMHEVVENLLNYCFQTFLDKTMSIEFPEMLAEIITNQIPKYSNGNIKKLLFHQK
How it was run: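 A HeLa cervical cancer line expressing GR and a glucocorticoid response element-driven beta-lactamase gene is treated with compounds for 18 h; LiveBLAzer B/G FRET substrate is then applied and fluorescence read.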

[10] = target: Glucocorticoid receptor (Homo sapiens) (UniProt P04150); test: qHTS assay to identify small molecule antagonists of the glucocorticoid receptor (GR) signaling pathway (AID 720692; active = well fitted inhibition curve with a large enough effect in the signal ratio in the repeat runs, not every such curve was filed as active; the % refers to the signal ratio)
How it was run: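 GRE-bla HeLa line, dex-stimulated (5 nM final). Compound exposure 18 h, 37 C. Beta-lactamase FRET read after 2 h RT substrate.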
Tags tell the direction and shape of the fitted curve or compound fluorescence and quenching.

Q: Which Potency [1] does the source give for `Cc1cccc2n[nH]nc12` here?
A: Its Potency is “inactive”.

Q: What about the Potency [2] of the same molecule?
A: Its Potency is “inactive”.

Q: What about the outcome [3] of the same molecule?
A: Its outcome is “inactive”.

Q: What about the outcome [4] of the same molecule?
A: The outcome was “inactive”.

Q: What about the Potency [5] of the same molecule?
A: Its Potency is “inactive”.

Q: And the Potency [6]?
A: The Potency was “inactive”.

Q: What about the Potency [7] of the same molecule?
A: Its Potency is “inactive”.

Q: For `CO[Si](OC)(OC)c1ccccc1`, which Potency [1] is on record?
A: The Potency was “inactive”.

Q: What about the Potency [8] of the same molecule?
A: Its Potency is “inactive”.

Q: What about the Potency [2] of the same molecule?
A: Its Potency is “inactive”.

Q: What about the outcome [3] of the same molecule?
A: Its outcome is “inactive”.

Q: And the outcome [4]?
A: Its outcome is “inactive”.

Q: And the Potency [5]?
A: The Potency was “inactive”.

Q: And the Potency [6]?
A: Its Potency is “inactive”.

Q: What about the Potency [7] of the same molecule?
A: Its Potency is “inactive”.

Q: What about the Potency [9] of the same molecule?
A: Its Potency is “inactive”.

Q: What about the Potency [10] of the same molecule?
A: Its Potency is “inactive”.

Q: With `Nc1nc2ccccc2[nH]1` as the molecule, how does the Potency [1] read?
A: Its Potency is “inactive”.

Q: What about the Potency [8] of the same molecule?
A: The Potency was “inactive”.

Q: And the Potency [2]?
A: The Potency was “inactive”.

Q: What about the outcome [3] of the same molecule?
A: The outcome was “inactive”.

Q: What about the outcome [4] of the same molecule?
A: The outcome was “inactive”.

Q: And the Potency [5]?
A: The Potency was “inactive”.

Q: What about the Potency [6] of the same molecule?
A: The Potency was “inactive”.

Q: What about the Potency [7] of the same molecule?
A: Its Potency is “inactive”.

Q: And the Potency [9]?
A: The Potency was “inactive”.

Q: And the Potency [10]?
A: The Potency was “inactive”.

Q: Which Potency [1] does the source give for `Oc1c(Cl)cc(Cl)cc1Sc1cc(Cl)cc(Cl)c1O` here?
A: The Potency was “inactive”.

Q: And the Potency [2]?
A: The Potency was “inactive”.

Q: What about the outcome [3] of the same molecule?
A: Its outcome is “inactive”.

Q: What about the outcome [4] of the same molecule?
A: The outcome was “inactive”.

Q: And the Potency [5]?
A: The Potency was “inactive”.

Q: What about the Potency [6] of the same molecule?
A: The Potency was “inactive”.

Q: And the Potency [7]?
A: The Potency was “inactive”.

Q: For `COC(=O)[C@H]1[C@H]2C[C@@H]3c4[nH]c5cc(OC)ccc5c4CCN3C[C@H]2C[C@@H](OC(=O)c2cc(OC)c(OC)c(OC)c2)[C@@H]1OC`, which Potency [1] is on record?
A: Its Potency is “inactive”.

Q: What about the Potency [2] of the same molecule?
A: The Potency was “inactive”.

Q: What about the outcome [3] of the same molecule?
A: Its outcome is “inactive”.

Q: What about the outcome [4] of the same molecule?
A: Its outcome is “inactive”.

Q: What about the Potency [5] of the same molecule?
A: The Potency was “inactive”.

Q: And the Potency [6]?
A: The Potency was “inactive”.

Q: What about the Potency [7] of the same molecule?
A: Its Potency is “inactive”.

Q: What about the Potency [9] of the same molecule?
A: Its Potency is “inactive”.

Q: With `CCN(CC)c1ccc2c(C)cc(=O)oc2c1` as the molecule, how does the Potency [1] read?
A: Its Potency is “inactive”.

Q: And the Potency [2]?
A: Its Potency is “inactive”.

Q: And the outcome [3]?
A: The outcome was “inactive”.

Q: What about the outcome [4] of the same molecule?
A: The outcome was “inactive”.

Q: What about the Potency [5] of the same molecule?
A: The Potency was 35.5 µM [fluorescent] (active) and 39.8 µM [fluorescent] (active).

Q: What about the Potency [6] of the same molecule?
A: The Potency was “inactive”.

Q: What about the Potency [7] of the same molecule?
A: Its Potency is 39.8 µM [fluorescent] (active).

Q: Which Potency [1] does the source give for `O=C(O)c1cccc(C(=O)O)c1` here?
A: The Potency was “inactive”.

Q: What about the Potency [2] of the same molecule?
A: The Potency was “inactive”.

Q: And the outcome [3]?
A: Its outcome is “inactive”.

Q: What about the outcome [4] of the same molecule?
A: The outcome was “inactive”.

Q: What about the Potency [5] of the same molecule?
A: Its Potency is “inactive”.

Q: What about the Potency [6] of the same molecule?
A: Its Potency is “inactive”.

Q: And the Potency [7]?
A: The Potency was “inactive”.

Q: And the Potency [9]?
A: Its Potency is “inactive”.

Q: And the Potency [10]?
A: The Potency was “inactive”.

Q: What does the source list for `CCC[C@H](N[C@@H](C)C(=O)N1[C@H](C(=O)O)C[C@@H]2CCCC[C@@H]21)C(=O)OCC`?
A: Potency [1]: inactive; Potency [2]: inactive; outcome [3]: inactive; outcome [4]: inactive; Potency [5]: inactive; Potency [6]: inactive; Potency [7]: inactive; Potency [9]: inactive; Potency [10]: inactive

Q: With `O=C(Cl)c1cccc(C(=O)Cl)c1` as the molecule, how does the Potency [1] read?
A: Its Potency is “inactive”.

Q: What about the Potency [2] of the same molecule?
A: Its Potency is “inactive”.

Q: What about the outcome [3] of the same molecule?
A: The outcome was “inactive”.

Q: What about the outcome [4] of the same molecule?
A: The outcome was “inactive”.

Q: And the Potency [5]?
A: The Potency was “inactive”.

Q: And the Potency [6]?
A: Its Potency is “inactive”.

Q: And the Potency [7]?
A: Its Potency is “inactive”.

Q: What about the Potency [9] of the same molecule?
A: Its Potency is “inactive”.

Q: And the Potency [10]?
A: Its Potency is “inactive”.

Q: With `Cc1cccc([N+](=O)[O-])c1C(=O)O` as the molecule, how does the Potency [1] read?
A: Its Potency is “inactive”.

Q: What about the Potency [2] of the same molecule?
A: Its Potency is “inactive”.

Q: And the outcome [3]?
A: Its outcome is “inactive”.

Q: And the outcome [4]?
A: Its outcome is “inactive”.

Q: And the Potency [5]?
A: The Potency was “inactive”.

Q: What about the Potency [6] of the same molecule?
A: Its Potency is “inactive”.

Q: What about the Potency [7] of the same molecule?
A: Its Potency is “inactive”.

Q: And the Potency [9]?
A: Its Potency is “inactive”.

Q: What about the Potency [10] of the same molecule?
A: Its Potency is “inactive”.

Q: Which results are given for `CC(C)CCOCc1ccccc1`?
A: Potency [1]: inactive; Potency [2]: inactive; outcome [3]: inactive; outcome [4]: inactive; Potency [5]: inactive; Potency [6]: inactive; Potency [7]: inactive; Potency [9]: inactive; Potency [10]: inactive

Q: Which results are given for `Cc1cc(Cc2cc(C)cc(C(C)(C)C)c2O)c(O)c(C(C)(C)C)c1`?
A: Potency [1]: inactive; Potency [2]: inactive; outcome [3]: inactive; outcome [4]: inactive; Potency [5]: inactive; Potency [6]: inactive; Potency [7]: inactive

Q: Which Potency [1] does the source give for `O=C(O[C@@H]1Cc2c(O)cc(O)cc2O[C@@H]1c1cc(O)c(O)c(O)c1)c1cc(O)c(O)c(O)c1` here?
A: The Potency was “inactive”.

Q: And the Potency [2]?
A: The Potency was “inactive”.

Q: And the outcome [3]?
A: The outcome was “inactive”.

Q: And the outcome [4]?
A: The outcome was “inactive”.

Q: And the Potency [5]?
A: The Potency was “inactive”.

Q: And the Potency [6]?
A: The Potency was “inactive”.

Q: And the Potency [7]?
A: Its Potency is “inactive”.

Q: And the Potency [9]?
A: Its Potency is “inactive”.

Q: What about the Potency [10] of the same molecule?
A: The Potency was “inactive”.
